High-throughput results: PubChem, Broad Institute
Env fusion inh: inhibitors of HIV-1 Env-driven cell-cell fusion, primary screen, HeLa-JRFL effector, CEM21 target cells, luciferase. AID 651610, 2012. 360,000 tested, 1.1% active. inhibition, % at 12.3 µM;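 active = mean replicate inhibition score of at least 50 and every replicate individually at or above 50; inconclusive = only one of the two criteria met; inactive = mean below 50 and not all replicates reaching 50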
NSD2 HMT inh: NSD2 histone methyltransferase inhibitors, primary screen, biochemical, AlphaScreen, single concentration, set 2; Histone-lysine N-methyltransferase NSD2 (Homo sapiens), O96028; NSD2 peptide methylation, 120 min; inhibition, % at 12.5 µM; 310,000 tested, 0.54% active; in the data active = inhibition above about 50%
Target sequence (O96028 whole entry, looked up): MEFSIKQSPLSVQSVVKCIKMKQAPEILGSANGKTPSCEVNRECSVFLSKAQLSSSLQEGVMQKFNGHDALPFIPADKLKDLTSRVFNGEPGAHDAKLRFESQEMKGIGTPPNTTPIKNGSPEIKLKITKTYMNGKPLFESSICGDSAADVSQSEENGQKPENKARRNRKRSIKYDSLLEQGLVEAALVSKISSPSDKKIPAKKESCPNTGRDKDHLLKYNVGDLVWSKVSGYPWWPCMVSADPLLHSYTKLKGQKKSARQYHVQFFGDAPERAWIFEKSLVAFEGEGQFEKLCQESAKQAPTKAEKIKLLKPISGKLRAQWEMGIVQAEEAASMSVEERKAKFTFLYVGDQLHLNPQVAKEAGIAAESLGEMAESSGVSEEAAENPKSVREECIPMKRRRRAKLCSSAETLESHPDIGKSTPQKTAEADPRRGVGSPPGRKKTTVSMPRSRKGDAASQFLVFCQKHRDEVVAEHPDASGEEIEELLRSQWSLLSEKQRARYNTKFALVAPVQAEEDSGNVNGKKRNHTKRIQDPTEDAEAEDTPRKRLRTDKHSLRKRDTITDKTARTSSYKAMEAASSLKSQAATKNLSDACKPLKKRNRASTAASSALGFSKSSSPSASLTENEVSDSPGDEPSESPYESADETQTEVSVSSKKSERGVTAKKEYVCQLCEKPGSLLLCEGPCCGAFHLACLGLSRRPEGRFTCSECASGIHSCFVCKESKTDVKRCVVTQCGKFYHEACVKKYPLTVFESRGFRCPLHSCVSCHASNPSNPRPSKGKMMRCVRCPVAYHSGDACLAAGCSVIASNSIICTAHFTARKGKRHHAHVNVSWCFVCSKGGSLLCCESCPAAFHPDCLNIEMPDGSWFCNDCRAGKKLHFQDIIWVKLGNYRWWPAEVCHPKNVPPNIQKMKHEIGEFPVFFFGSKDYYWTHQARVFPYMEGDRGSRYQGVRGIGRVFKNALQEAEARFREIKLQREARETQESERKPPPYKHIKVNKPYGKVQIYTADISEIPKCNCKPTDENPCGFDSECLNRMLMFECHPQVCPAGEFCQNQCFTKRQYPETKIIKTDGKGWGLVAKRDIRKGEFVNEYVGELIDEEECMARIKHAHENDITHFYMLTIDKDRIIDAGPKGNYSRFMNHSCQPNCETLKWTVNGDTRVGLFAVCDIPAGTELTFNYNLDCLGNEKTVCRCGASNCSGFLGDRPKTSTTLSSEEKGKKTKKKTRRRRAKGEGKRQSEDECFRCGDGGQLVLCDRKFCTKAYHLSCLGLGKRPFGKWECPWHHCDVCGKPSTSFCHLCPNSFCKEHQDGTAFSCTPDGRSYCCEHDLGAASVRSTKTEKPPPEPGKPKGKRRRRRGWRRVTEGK
EBV LMP1 NFkB: EBV LMP1-driven NF-kappaB luciferase reporter inhibitors, primary screen, cell-based, luminescence, single point | 350,000 tested, 0.69% active | inhibition, % at 12.5 µM | AID 504558, 2011 | LMP1-induced NF-kappaB luciferase reporter cells; in the data active = inhibition above about 41%; inconclusive = no clear call, values can overlap the other calls
N-glyco inh: increase of ERlucT glycosylation luciferase signal, primary screen, N-linked glycosylation inhibitor project, D54 ERlucT cells, luminescence, set 2. D54 ERlucT glycosylation luciferase reporter, 24 h; percent of 100 nM tunicamycin response. reporter increase, % at 12.5 µM. 360,000 tested, 0.23% active;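 active = mean luciferase reporter signal, scaled so untreated is 0 and the glycosylation-blocking control 100, at or above a set limit in every replicate; inconclusive = mean reaches the limit but not every replicate does; inactive = mean below the limit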;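 note: luciferase carries N-glycosylation sites so blocking glycosylation raises the light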
Shn3 inh set2: reduction of Shn3 3'UTR firefly luciferase signal, primary screen, Schnurri-3 inhibitor project, cell-based, Clone20 osteoblasts, set 2; Clone20 osteoblast Shn3 3'UTR firefly luciferase, 24 h; inhibition, % at 12.5 µM; 360,000 tested, 0.52% active;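 active = mean inhibition of at least 75% with every replicate also reaching 75%; inconclusive = mean inhibition at least 75% but some replicate below; inactive = mean inhibition below 75%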
PAX8 inh HTS: inhibitors of PAX8-driven TPO luciferase reporter, primary screen, RMG-I cells, single concentration; SteadyGlo, 24 h; inhibition, % at 12.6 µM; 360,000 tested, 1.2% active; AID 652154, 2013;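 active = mean replicate inhibition at least 60% with every replicate also reaching 60%; inconclusive = only one of the two criteria is met; inactive = mean below 60% and not all replicates reaching 60%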;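 note: luciferase light reporting Pax8 driven TPO promoter activity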
Of the large screens only hits and unclear results are named; the others gave an inactive call; [ ] = another dose, or the depositor's remark. The list is not random: actives were taken first. Their share in the collection is about 2.8%.

Cc1ccc(-c2ccc3c(c2)O[C@H](CN(C)Cc2ccccn2)[C@@H](C)CN([C@@H](C)CO)S3(=O)=O)cc1	none (no result: NSD2 HMT inh, EBV LMP1 NFkB, N-glyco inh, Shn3 inh set2, PAX8 inh HTS)
CC(=O)NCCOc1cccc(OCCNC(C)=O)c1	none (no result: N-glyco inh, PAX8 inh HTS)
O=C(C[C@@H]1CC[C@H](NC(=O)NC2CCCC2)[C@H](CO)O1)NCc1ccc(F)cc1	none (no result: NSD2 HMT inh, EBV LMP1 NFkB, N-glyco inh, Shn3 inh set2)
C[C@@H]1CN([C@H](C)CO)C(=O)Cc2cc(NS(=O)(=O)c3cn(C)cn3)ccc2O[C@H]1CN(C)CC1CC1	none (no result: NSD2 HMT inh, EBV LMP1 NFkB, N-glyco inh, Shn3 inh set2, PAX8 inh HTS)
CO[C@H]1CN(C)C(=O)c2cc(NC(=O)NC(C)C)ccc2OC[C@@H](C)N(CCC(F)(F)F)C[C@H]1C	none (no result: NSD2 HMT inh, EBV LMP1 NFkB, N-glyco inh, Shn3 inh set2)
O=C(c1ccncc1)N1C[C@@H]2[C@H](c3ccccc31)[C@H](CO)N2C(=O)Nc1ccc(F)cc1	none (no result: Env fusion inh, NSD2 HMT inh, EBV LMP1 NFkB, N-glyco inh, Shn3 inh set2)
COc1ccc(CN(C)C[C@H]2Oc3ccc(NC(=O)Nc4ccc(C(F)(F)F)cc4)cc3C(=O)N([C@@H](C)CO)C[C@@H]2C)cc1	none (no result: NSD2 HMT inh, EBV LMP1 NFkB, N-glyco inh, Shn3 inh set2, PAX8 inh HTS)
COc1cccc(-c2cn(CC[C@@H]3CC[C@@H](NC(C)=O)[C@H](CO)O3)nn2)c1	none (no result: NSD2 HMT inh, EBV LMP1 NFkB, N-glyco inh, Shn3 inh set2)
C[C@H]1CN([C@@H](C)CO)S(=O)(=O)c2ccc(C#Cc3ccc(F)cc3)cc2O[C@@H]1CN(C)C(=O)NC1CCCCC1	PAX8 inh HTS 91 (no result: NSD2 HMT inh, EBV LMP1 NFkB, N-glyco inh, Shn3 inh set2)
COc1ccc(S(=O)(=O)N2CCN(CC(=O)Nc3ccc(C)c(F)c3)CC2)cc1	EBV LMP1 NFkB 50 (no result: Env fusion inh, NSD2 HMT inh, PAX8 inh HTS)
CCOc1ccc(N(C(C)C(=O)N2CCCCCC2)S(C)(=O)=O)cc1 (stereo not drawn)	EBV LMP1 NFkB 70.9
C[C@@H]1CN([C@@H](C)CO)C(=O)c2cc(N(C)C)ccc2O[C@@H](C)CCCCO[C@H]1CN(C)S(=O)(=O)c1cccs1	none (no result: NSD2 HMT inh, EBV LMP1 NFkB, N-glyco inh, Shn3 inh set2)
CCN1CCN(Cc2ccc(NC(=O)c3ccc(C)c(NC(=O)C4=NN(c5ccccc5)C(=O)C4)c3)cc2C(F)(F)F)CC1	none (no result: NSD2 HMT inh)
COc1ccc(CC(N)c2csc(NC(=O)Nc3ccccc3Oc3ccccc3)n2)cc1 (stereo not drawn)	Env fusion inh 100 (no result: EBV LMP1 NFkB)
O=C1[C@H]2[C@@H](c3ccc(Cl)cc3)N3C(=O)N(c4cccc(Cl)c4)C(=O)[C@@]3(Cc3ccc(Cl)cc3)[C@H]2C(=O)N1C1CCCCC1	none (no result: NSD2 HMT inh)
CC(O)(c1cccc(F)c1)c1nc(-c2cccc(C(F)(F)F)c2)cs1 (stereo not drawn)	none (no result: EBV LMP1 NFkB)
CO[C@@H]1CN(C)C(=O)c2ccc(NS(=O)(=O)c3cn(C)cn3)cc2OC[C@H](C)N(C)C[C@H]1C	none (no result: NSD2 HMT inh, EBV LMP1 NFkB, N-glyco inh, Shn3 inh set2)
CCC(=O)N1CC(=O)N2[C@H](C1)[C@@H](c1ccc(-c3cccnc3)cc1)[C@@H]2CO	none (no result: Env fusion inh, NSD2 HMT inh, EBV LMP1 NFkB, N-glyco inh, Shn3 inh set2)
O=C(CCN1C(=O)C2C3C=CC(C3)C2C1=O)N1CCN(c2ccccc2Cl)CC1 (stereo not drawn)	EBV LMP1 NFkB 85.0 (no result: Env fusion inh, NSD2 HMT inh, PAX8 inh HTS)
COc1cccc(/C=C2\SC(=S)N(CCC(=O)N3CCCCC3CCO)C2=O)c1 (stereo not drawn)	PAX8 inh HTS 70
COc1cc(-c2cc(OC)c(O)c(OC)c2)cc(OC)c1O	Env fusion inh 78 (no result: PAX8 inh HTS)
O=C(NCc1ccccc1)C1C(=O)Nc2ccccc2C(=O)N1C1CCCC1 (stereo not drawn)	none (no result: NSD2 HMT inh, EBV LMP1 NFkB, N-glyco inh, Shn3 inh set2)
C[C@H]1CN([C@@H](C)CO)C(=O)c2cccc(NC(=O)c3ccncc3)c2O[C@@H]1CN(C)C(=O)Nc1cccc2ccccc12	Env fusion inh 66[16.7 µM] (no result: NSD2 HMT inh, EBV LMP1 NFkB, N-glyco inh, Shn3 inh set2)
COc1ccc(CNc2ncnc3c2[nH]c2ccccc23)cc1	Shn3 inh set2 89 (no result: EBV LMP1 NFkB)
COc1ccc(S(=O)(=O)N2CCN(CC(=O)c3ccc(O)c(O)c3)CC2)cc1	NSD2 HMT inh active
N#CC1(NC(=O)Cn2ncc(Cl)c(Cl)c2=O)CCCCC1	PAX8 inh HTS 91
COC(=O)C1=C(C)N(Cc2cccc(C(F)(F)F)c2)C(=NCc2ccc(C(F)(F)F)cc2)NC1c1cccc(F)c1 (stereo not drawn)	PAX8 inh HTS 73.8 (no result: NSD2 HMT inh, EBV LMP1 NFkB, N-glyco inh, Shn3 inh set2)
O=C(NC1CCCCC1)N1CCN(c2ccc(Cl)cc2)CC1	none (no result: N-glyco inh)
